The source of these data is PubChem BioAssay (NCATS).

Test [1] has as its system MCC-13. Kind of test: qHTS assay to identify novel small-molecules to repurpose for Merkel cell carcinoma treatment (AID 1296009). Further: nearly all actives have a fitted effect of over 60% in size. As to conditions: MCC and control cell lines, CellTiter-Glo viability, 72 h; series mostly up to 46 µM. In outline: (§1)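 After compound transfer in DMSO, plates were kept 72 hr at 37 degree celsius. Luminescent ATP signal from CellTiter-Glo served as viability measure, normalized against DMSO and no-cell controls.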
(Quantitative high-throughput screening tests each substance at several concentrations.)

Test [2] concerns MKL-1. The description is as above. As to conditions: MCC and control cell lines, CellTiter-Glo viability, 72 h; series mostly up to 46 µM. Put shortly: as §1
Test [3] relates to MKL-2. The description is as above. As to conditions: MCC and control cell lines, CellTiter-Glo viability, 72 h; series mostly up to 46 µM. In outline:
as §1
For orientation: In ATP-based viability assays light output follows the ATP content of the culture.

The test system of test [4] is NIH3T3. The description is as above. As to conditions: MCC and control cell lines, CellTiter-Glo viability, 72 h; at 44.8 µM (top of the series) unless noted. Put shortly:
as §1

The subject of test [5] is UISO. The test is described as above. As to conditions: MCC and control cell lines, CellTiter-Glo viability, 72 h; series mostly up to 46 µM. In outline:
as §1

Test [6] has as its system WaGa. Described as above. As to conditions: MCC and control cell lines, CellTiter-Glo viability, 72 h; series mostly up to 46 µM. In outline: as §1
Test [7] has as its system C33A. Description: Primary qHTS to identify gynecologic anti-cancer compounds using libraries of approved drugs and bioactive compounds (AID 1345084). Further: nearly all actives have a fitted effect of over 55% in size. As to conditions: Gynecologic cancer cell panel viability, ATPlite luminescence, 48 h; series mostly up to 57.5 µM. Put shortly:
(§2)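 Cells, 1,000 per well, plated 16 h, then exposed 48 h at 37 C to compounds. Viability by ATPlite luminescence after 15 min at room temperature.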

In test [8] the test system is CAOV3. The description is as above. As to conditions: Gynecologic cancer cell panel viability, ATPlite luminescence, 48 h; series mostly up to 57.5 µM. In outline: as §2
The test system of test [9] is CASKI. Described as above. As to conditions: Gynecologic cancer cell panel viability, ATPlite luminescence, 48 h; series mostly up to 57.5 µM. Put shortly: as §2
Test [10] concerns Es-2. The description is as above. As to conditions: Gynecologic cancer cell panel viability, ATPlite luminescence, 48 h; series mostly up to 57.5 µM. Put shortly: as §2
Test [11] relates to HeLa. The test is described as above. As to conditions: Gynecologic cancer cell panel viability, ATPlite luminescence, 48 h; series mostly up to 57.5 µM. In outline:
as §2

In test [12] the test system is Hek293T. The test is described as above. As to conditions: Gynecologic cancer cell panel viability, ATPlite luminescence, 48 h, control line for the selectivity index; series mostly up to 57.5 µM. Put shortly:
as §2

Test [13] relates to JEG-3. The test is described as above. As to conditions: Gynecologic cancer cell panel viability, ATPlite luminescence, 48 h; series mostly up to 57.5 µM. In outline:
as §2

For test [14], the system named is PA-1. Described as above. As to conditions: Gynecologic cancer cell panel viability, ATPlite luminescence, 48 h; series mostly up to 57.5 µM. In outline:
as §2

For test [15], the system named is SKOV3. The test is described as above. As to conditions: Gynecologic cancer cell panel viability, ATPlite luminescence, 48 h; series mostly up to 57.5 µM. Put shortly: as §2
Test [16] concerns Tov-21-G. The test is described as above. As to conditions: Gynecologic cancer cell panel viability, ATPlite luminescence, 48 h; series mostly up to 57.5 µM. In outline:
as §2

Test [17] relates to Tov112D. The test is described as above. As to conditions: Gynecologic cancer cell panel viability, ATPlite luminescence, 48 h; series mostly up to 57.5 µM. In outline:
as §2

The nature of test [18]: Drug repurposing screens with cells derived from glioblastoma tumor samples (AID 1345199). Further: nearly all actives have a fitted effect of over 40% in size. As to conditions: GBM patient neurospheres viability, ATP luminescence, 48 h. Put shortly:
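Four patient lines of CD133+ GBM neurospheres were screened at several concentrations; hits were retested in those lines plus three slower-growing GBM lines, using 48-hour treatment and ATP-based viability.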

Test [19] concerns MCC-26. Kind of test: qHTS assay to identify novel small-molecules to repurpose for Merkel cell carcinoma treatment (AID 1296009). Further: nearly all actives have a fitted effect of over 60% in size. As to conditions: MCC and control cell lines, CellTiter-Glo viability, 72 h; series mostly up to 46 µM. Put shortly:
as §1

Test [20] deals with OV90. Kind of test: Primary qHTS to identify gynecologic anti-cancer compounds using libraries of approved drugs and bioactive compounds (AID 1345084). Further: nearly all actives have a fitted effect of over 55% in size. As to conditions: Gynecologic cancer cell panel viability, ATPlite luminescence, 48 h; series mostly up to 57.5 µM. In outline: as §2
Where [21] appears, read: at 45.9 µM (top of the series), tumour line B.
The mark [22] stands for this setting: at 45.9 µM (top of the series), tumour line D.
The mark [23] stands for this setting: at 46.1 µM (top of the series), tumour line C.

“And” between values parts separate entries of the source, which are not always exact repeats. Identical values can stand only once. Results filed as inconclusive are left out. A number with no mark means an inactive call. The source made the active and inactive calls. The call rests on the fitted dose curve; in most records, active means well fitted curve in the direction sought with a large enough effect; inconclusive means small, poorly fitted or top-dose-only effect, or another doubt; inactive means no such curve, though single readings can be large; an effect the other way counts as inactive or inconclusive.
On the % scale 0 is the no-effect control and ±100 the full control effect; potency means the concentration at half of the fitted maximal effect.

Regarding `C/C(=C(\CCOP(=O)(O)O)SC(=O)c1ccccc1)N(C=O)Cc1cnc(C)nc1N`, the activity change, negative = cytotoxicity in [1] was -6.17% [at 4.84 µM]; in [2] it was 2.11% [at 4.84 µM]; in test [3], 12.5% [at 4.84 µM]; in test [5] it was 22.4% [at 4.84 µM]; in test [6] it was 24.3% [at 4.84 µM]; in test [7], 4.02% [at 6.55 µM]. The activity change, negative = cytotoxicity was -0.0932% [at 6.55 µM] in test [8]; 2.61% [at 6.55 µM] in test [9]; -4.63% [at 6.55 µM] in test [10]; 3.42% [at 6.55 µM] in test [11]; -6.19% [at 6.55 µM] in [12]; -14.5% [at 6.55 µM] in [13]. Besides, the activity change, negative = cytotoxicity is 12.8% [at 6.55 µM] in test [14], 16.3% [at 6.55 µM] in [15], 4.62% [at 6.55 µM] in test [16] and 5.69% [at 6.55 µM] in [17]. For the same molecule, in [4], the outcome is “inactive [at 4.96 µM]”. For the same molecule, the activity, negative = cell killing in test [18] (at 20 µM (top of the series), tumour line C) is -2.37%; in test [18] (at 21.2 µM (top of the series), tumour line B), 1.9%; in test [18] (at 21.2 µM (top of the series), tumour line D), -14.8%; in test [18] (at 21.3 µM (top of the series), tumour line A), -14%.

For the molecule `CC(=O)Oc1ccc(C2(c3ccc(OC(C)=O)cc3)C(=O)Nc3ccccc32)cc1`, the Potency entry in test [1], in test [19], in test [2], in test [3], in test [6] and in test [7] was “inactive” throughout. The Potency entry in test [8], in test [9], in test [10], in [11], in test [12] and in test [13] was “inactive” throughout. Further, the Potency entry in test [14] and in test [15] was “inactive” in each case. In addition, in test [20], the Potency was 8.91 µM (active). The activity, negative = cell killing in test [18] (setting [21]) is 0.963% and -11%; in [18] (setting [22]), -19.5% and -4.76%; in test [18] (setting [23]) it was -13% and -13.5%.

Take `COc1cc(C(=O)N2CCOCC2)cc(OC)c1OC`: the Potency entry in [1], in test [2], in test [3], in test [5], in [6] and in test [7] was “inactive” each time. Further, the Potency result in [9], in [10], in test [11], in test [12], in test [13] and in [20] was “inactive” throughout. The Potency entry in test [14], in test [15], in test [16] and in test [17] was “inactive” each time. Moreover, the molecule was called inactive in test [4]. For the same molecule, the activity, negative = cell killing in [18] (setting [21]) was 8.47% and -7.54%; in [18] (setting [22]), 3.68% and -23%; in test [18] (at 46 µM (top of the series), tumour line A) it was -14.2%; in [18] (setting [23]), -7.33% and -2.64%.

On to `CC(C)(C)C(=O)NCCCC(=O)O`, for which the Potency entry in [1], in test [2], in test [3], in [5], in [6] and in test [7] was “inactive” throughout. In addition, the Potency result in test [8], in [9], in [10], in test [11], in [12] and in [13] was “inactive” in each case. Further, the Potency entry in [20], in test [14], in test [15], in [16] and in [17] was “inactive” throughout. In test [4], the result was inactive. Further, the figures for the activity, negative = cell killing in test [18] (setting [21]), in test [18] (setting [22]) and in test [18] (setting [23]) were -17.2%, -2.84% and -20.2%, respectively.

Turning to `COC(=O)C1=C(C)NC(C)=C(C(=O)OC)C1c1ccccc1[N+](=O)[O-]`, the Potency result in [1], in test [19], in [7], in [8], in test [9] and in test [10] was “inactive” each time. Further, the Potency result in test [12], in [13], in [20], in test [14], in [15] and in [16] was “inactive” throughout. Also, the Potency entry in test [17] was “inactive”. In addition, the Potency in test [3] is 23.7 µM (active).

For the molecule `O=C(CCCN1CCN(c2ccccn2)CC1)c1ccc(F)cc1`, the Potency result in [1], in test [19], in [2], in [3], in [6] and in [7] was “inactive” in each case. The Potency entry in [9], in test [10], in [11], in [12], in [13] and in test [20] was “inactive” each time. Moreover, the Potency entry in test [14], in test [15], in test [16] and in [17] was “inactive” throughout. In addition, the activity, negative = cell killing in test [18] (setting [21]) is -17%. Besides, the Potency in test [18] (tumour line A) was 8.91 µM (active).
